Records with an inconclusive call do not appear. The source made the active and inactive calls. The call rests on the fitted dose curve; in most records, active means well fitted curve in the direction sought with a large enough effect in the repeat runs; inconclusive means weak or mixed curves; inactive means no such curve, though single readings can be large; an effect the other way counts as inactive or inconclusive.
Legend:
[1] = A CellTox Green Cytotoxicity Assay to monitor cytotoxicity in HepG2 cells - 0 hour (AID 1224882); further: nearly all actives have a fitted effect of over 35% in size
How it was run: (§1)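 HepG2, 600 cells/well premixed w/ CellTox Green; 5 h settle, 37 C/5% CO2; pintool cpd add (DMSO); 37 C, 40 h; fluorescence read at 0, 8, 16, 24, 32, 40 h.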

[2] = A CellTox Green Cytotoxicity Assay to monitor cytotoxicity in HEK293 cells - 8 hour (AID 1224884); further: nearly all actives have a fitted effect of over 35% in size; further: potency means the concentration at half of the fitted maximal effect
How it was run: (§2)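 Read-out: fluorescence of a cell-impermeant cyanine dye staining DNA of dead cells, proportional to cytotoxicity. HEK293, 600 cells/well with reagent, compound (23 nL DMSO) added after 5 h; reads at 0, 8, 16, 24, 32, 40 h.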

[3] = qHTS RealTime-Glo MT Cell Viability Assay in HepG2 cells - 16 hour (AID 1224885); further: nearly all actives have a fitted effect of over 50% in size
How it was run: (§3)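 Tox21 10K library screened in qHTS format on HepG2 cells carrying RealTime-Glo reagents. Compounds were added after a 5 h preincubation, and the luminescent signal from continuous culture was measured repeatedly during 40 h treatment.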

[4] = qHTS RealTime-Glo MT Cell Viability Assay in HEK293 cells - 24 hour (AID 1224886); further: top concentration of the series differs between compounds; nearly all actives have a fitted effect of over 50% in size
How it was run: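 Luminescence generated by NanoLuc from substrate produced by living HEK293 cells served as the viability signal. Each value reflects the reading at its stated time point during continuous 40 h compound exposure at 37 C.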

[5] = qHTS RealTime-Glo MT Cell Viability Assay in HEK293 cells - 8 hour (AID 1224887); further: nearly all actives have a fitted effect of over 50% in size; further: potency means the concentration at half of the fitted maximal effect
How it was run: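 Luminescence readout at each listed time point; HEK293, 600 cells/well, RealTime-Glo MT reagent added with cells; compounds pinned (23 nL in DMSO) after 5 h at 37 C; continuous culture at 37 C.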

[6] = A CellTox Green Cytotoxicity Assay to monitor cytotoxicity in HEK293 cells - 16 hour (AID 1224888); further: nearly all actives have a fitted effect of over 35% in size; further: potency means the concentration at half of the fitted maximal effect
How it was run: as §2

[7] = qHTS RealTime-Glo MT Cell Viability Assay in HepG2 cells - 0 hour (AID 1224889); further: nearly all actives have a fitted effect of over 50% in size
How it was run: as §3

[8] = A CellTox Green Cytotoxicity Assay to monitor cytotoxicity in HepG2 cells - 8 hour (AID 1224890); further: nearly all actives have a fitted effect of over 45% in size; further: potency means the concentration at half of the fitted maximal effect
How it was run: as §1

[9] = qHTS assay to identify small molecule antagonists of the estrogen receptor alpha (ER-alpha) signaling pathway using the BG1 cell line in the presence of 0.1 nM 17-beta-estradiol - cell viability counter screen (AID 1259241); further: nearly all actives have a fitted effect of over 40% in size
How it was run: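 Cytotoxicity counter-screen: live-cell protease activity measured by fluorescence (30 min reagent step) in the same wells. Cells were VM7Luc4E2 with endogenous ER-alpha and ERE-driven luciferase, treated 22 hr at 37C alongside 0.1 nM 17beta-estradiol final.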

[10] = A CellTox Green Cytotoxicity Assay to monitor cytotoxicity in HepG2 cells - 32 hour (AID 1224883); further: nearly all actives have a fitted effect of over 50% in size; further: potency means the concentration at half of the fitted maximal effect
How it was run: as §1

Measured: Potency

CC(C)c1ccc(C(=O)N=C(N)N)cc1S(C)(=O)=O
inactive: [1] | [2] | [3] | [4] | [5] | [6] | [7] | [8] | [9]

O=C(Oc1ccccc1)c1ccc2ccccc2c1O
inactive: [1] | [2] | [3] | [6] | [7] | [8] | [9]

COC(=O)CC(C(C)=O)C(=O)OC (stereo not drawn)
inactive: [1] | [2] | [3] | [4] | [5] | [6] | [7] | [8] | [9]

COc1cc(OC)c2ccc(=O)oc2c1
inactive: [1] | [2] | [3] | [4] | [5] | [6] | [8] | [9]

CC(=O)OCCC1CCCCC1
inactive: [1] | [2] | [3] | [4] | [5] | [6] | [7] | [8] | [9]

CCCCOCCOC(=O)c1cccnc1
inactive: [1] | [2] | [3] | [4] | [5] | [6] | [7] | [8] | [9]

O=C1c2ccccc2C(=O)c2c(O)ccc(O)c21
inactive: [3] | [4] | [5] | [7]
active: [10] 24.5 µM | [2] 27.5 µM | [6] 30.9 µM | [8] 21.9 µM

COc1cc(NC(C)CCCN)c2ncccc2c1 (stereo not drawn)
inactive: [1] | [2] | [3] | [4] | [6] | [7] | [8]

CC(C)COC(=O)c1ccc(O)cc1
inactive: [1] | [2] | [3] | [7] | [8] | [9]

CC1CCc2nccnc21 (stereo not drawn)
inactive: [1] | [2] | [3] | [4] | [5] | [6] | [8]

CCC(CO)(CO)[N+](=O)[O-]
inactive: [1] | [2] | [3] | [4] | [5] | [6] | [7] | [8] | [9]

CC(C)(O)c1coc(S(=O)(=O)NC(=O)Nc2c3c(cc4c2CCC4)CCC3)c1
inactive: [1] | [2] | [3] | [4] | [5] | [6] | [7] | [8] | [9]

CCCCCCCC/C=C\CCCCCCCC(=O)OCCO
active: [5] 57.8 µM
inactive: [1] | [2] | [3] | [4] | [6] | [8]

c1ccc(CCCc2ccncc2)cc1
inactive: [1] | [2] | [3] | [5] | [7] | [9]

Cc1ccc(N(CC2=NCCN2)c2cccc(O)c2)cc1
inactive: [1] | [2] | [3] | [4] | [5] | [6] | [7] | [8] | [9]

COc1ccc(-n2nc(C(F)F)cc2-c2ccc(S(C)=O)cc2)cc1 (stereo not drawn)
inactive: [1] | [2] | [3] | [4] | [5] | [6] | [7] | [8] | [9]

CC1=CC[C@@]23C[C@@H]1C(C)(C)[C@@H]2CC[C@H]3C
inactive: [1] | [2] | [3] | [4] | [5] | [6] | [8]

O=C(O)CN1C(=O)c2cccc3cccc(c23)C1=O
inactive: [1] | [2] | [3] | [4] | [5] | [6] | [7] | [8] | [9]

CNC1CCCN(c2c(F)cc3c(=O)c(C(=O)O)cn(C4CC4)c3c2OC)C1 (stereo not drawn)
inactive: [1] | [2] | [3] | [4] | [5] | [6] | [7] | [8] | [9]

CC[C@@H](CO)NCCN[C@@H](CC)CO
inactive: [1] | [2] | [3] | [4] | [5] | [6] | [7] | [8] | [9]

C[C@@H]1[C@H](O)[C@@H](C)/C=C/C=C\C=C\C=C\C=C\C=C\C=C\[C@H](O[C@@H]2O[C@H](C)[C@@H](O)[C@H](N)[C@@H]2O)C[C@@H]2O[C@](O)(C[C@@H](O)C[C@@H](O)[C@H](O)CC[C@@H](O)C[C@@H](O)CC(=O)O[C@H]1C)C[C@H](O)[C@H]2C(=O)O (stereo in doubt)
inactive: [1] | [2] | [3] | [4] | [5] | [6] | [7] | [8] | [9]

C=Cc1ccc(OC(C)=O)cc1
inactive: [1] | [2] | [3] | [5] | [6] | [7] | [8] | [9]

CNCc1ccc(NC(=O)c2c[nH]c3c2C(=O)CCC3)cc1
inactive: [1] | [2] | [3] | [6] | [7] | [8] | [9]

O=NN(CCCl)C(=O)NCCCl
inactive: [2] | [3] | [4] | [5] | [6] | [7] | [9]
active: [8] 5.35 µM

Cc1c[nH]c2ccccc12
inactive: [10] | [2] | [3] | [4] | [5] | [6] | [7] | [8] | [9]

From PubChem BioAssay (Tox21)
